Assay results as given in PubChem BioAssay (NCATS).
Records with an inconclusive call do not appear. Unmarked numbers belong to inactive results. Active and inactive are the calls of the source. Calls follow the shape of the dose curve; as a rule, active = well fitted inhibition curve with a large enough effect; inconclusive = small, poorly fitted or top-dose-only effect; inactive = flat fitted curve, though single readings scatter.

What follows are compounds tested against Ubiquitin carboxyl-terminal hydrolase 1 (Homo sapiens) (UniProt O94782) (assay: Inhibitors of USP1/UAF1: Pilot qHTS (AID 504865; also: nearly all actives have a fitted effect of over 35% in size;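 as to activity change, negative = inhibition: rhodamine fluorescence freed from ubiquitin-rhodamine substrate followed over time; top concentration of the series differs between compounds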)). Settings: purified USP1/UAF1, Ub-rhodamine cleavage fluorescence; series mostly up to 114 µM; activity change, negative = inhibition: at the top concentration.
Summary of the method: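 Deubiquitinase activity followed as kinetic rhodamine fluorescence release from 150 nM Ub-Rho. 1 nM USP1/UAF1 with compound, after 15 min room-temperature preincubation, in HEPES pH 7.8 buffer containing TCEP, EDTA, BSA and Tween-20.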
% is scaled to controls: 0 for no effect and ±100 for the full control effect; potency is read from the fitted curve at half-maximal effect.

Ubiquitin carboxyl-terminal hydrolase 1 (Homo sapiens), sequence (O94782 whole entry, looked up): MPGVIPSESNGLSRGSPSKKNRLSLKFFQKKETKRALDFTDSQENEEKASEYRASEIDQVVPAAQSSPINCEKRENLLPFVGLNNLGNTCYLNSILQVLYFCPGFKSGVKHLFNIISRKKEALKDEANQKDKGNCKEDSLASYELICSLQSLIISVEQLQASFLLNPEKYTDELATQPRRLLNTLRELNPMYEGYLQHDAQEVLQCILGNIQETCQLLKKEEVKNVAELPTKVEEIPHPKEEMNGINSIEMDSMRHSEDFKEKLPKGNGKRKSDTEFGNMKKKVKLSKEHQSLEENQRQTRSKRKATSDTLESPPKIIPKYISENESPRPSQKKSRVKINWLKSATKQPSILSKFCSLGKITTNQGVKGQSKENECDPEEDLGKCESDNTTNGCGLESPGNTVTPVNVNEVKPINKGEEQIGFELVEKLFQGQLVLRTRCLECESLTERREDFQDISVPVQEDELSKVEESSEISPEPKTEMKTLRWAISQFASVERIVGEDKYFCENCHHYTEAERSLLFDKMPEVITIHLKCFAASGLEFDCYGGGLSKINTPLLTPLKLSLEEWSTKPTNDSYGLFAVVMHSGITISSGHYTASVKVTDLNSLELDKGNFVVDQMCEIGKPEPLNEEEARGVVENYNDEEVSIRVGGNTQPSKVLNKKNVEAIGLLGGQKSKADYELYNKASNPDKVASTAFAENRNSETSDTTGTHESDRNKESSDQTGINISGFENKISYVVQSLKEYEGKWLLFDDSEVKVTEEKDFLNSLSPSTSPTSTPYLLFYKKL

Compound | Potency | activity change, negative = inhibition
COc1c2c(c(CC=C(C)C)c3oc(=O)c(-c4ccc(O)cc4)c(O)c13)OC(C)(C)C=C2 | 79.4 µM (active) | 
CCC1C(=O)OC[C@H]1Cc1cncn1C (some centres not stated) |  | -7.37%
C=CCO[C@@H](Cn1ccnc1)c1ccc(Cl)cc1Cl |  | 6.71% [at 54.9 µM]
CN1[C@H]2CC(OC(=O)[C@H](CO)c3ccccc3)C[C@H]1[C@H]1O[C@H]12 (some centres not stated) |  | 1.94%
CC(=O)Oc1c2c(c(CC=C(C)C)c3c1C(=O)C1=CC4CC5C(C)(C)OC(C/C=C(\C)C(=O)O)(C4=O)[C@]15O3)OC(C)(CCC=C(C)C)C=C2 (some centres not stated) | 12.6 µM (active) | 
CNNC |  | -12.1%
CC(=O)OC1C2CCC3C1(CC(O)[C@@]1(O)[C@@H](CC(O)C1(C)C)[C@]3(C)O)C[C@@]2(C)O (some centres not stated) |  | -5.32% [at 54.9 µM]
O=C1CC[C@]2(O)C3Cc4ccc(O)c5c4C2(CCN3CC2CC2)C1O5 (some centres not stated) |  | -10.8%
CCCCN(CC)c1c([N+](=O)[O-])cc(C(F)(F)F)cc1[N+](=O)[O-] |  | -6.84%
COc1ccc(C(=O)O)cc1OC |  | -2.61%
CN(C)C1C(=O)C(C(N)=O)=C(O)[C@@]2(O)C(=O)C3=C(O)c4c(O)cccc4[C@@](C)(O)C3CC12 (some centres not stated) |  | -98.6%
CC[C@]1([C@H]2O[C@@H]([C@@H]3O[C@](O)(CO)[C@@H](C)C[C@H]3C)C[C@H]2C)CC[C@@H]([C@]2(C)CC[C@@]3(C[C@@H](O)[C@@H](C)[C@@H]([C@H](C)[C@H](OC)[C@H](C)C(=O)O)O3)O2)O1 |  | -1.92%
CC(=O)OC1CCC2(C)C3=C(CCC2C1(C)C)[C@@]1(C)CCC(C(C)CCC=C(C)C)[C@@]1(C)CC3 (some centres not stated) |  | -11.1%
CCC1C2CC3C4N(C)c5ccccc5[C@]45CC(C2C5O)N3C1O (some centres not stated) |  | -13.5%
OCC1OC(n2cnc3cc(Cl)c(Cl)cc32)C(O)C1O (configuration not stated) |  | 3.97%
COc1ccc(CC2NC[C@H](O)[C@H]2OC(C)=O)cc1 (some centres not stated) |  | -7.05%
CC1CC(Cl)CCC1C(=O)OC(C)(C)C (configuration not stated) |  | -10.5%
Cc1cccc2c3c(ccc12)C1=C(C(=O)C3=O)C(C)CO1 (configuration not stated) | 50.1 µM (active) | 
CSc1nc(NC(C)C)nc(NC(C)C)n1 |  | -5.96%

Compound | Potency | activity change, negative = inhibition
CC1(C)C(C(Cl)Cl)C2(Cl)C(Cl)C(Cl)C1(Cl)C2(Cl)Cl (configuration not stated) |  | -14.3%
CC(C)=O |  | 1.97%
CC(CO)NC(=O)C1C=C2c3cccc4[nH]cc(c34)C[C@H]2N(C)C1 (some centres not stated) |  | -11.4%
NCC(N)C(=O)c1ccccc1 (configuration not stated) |  | -13%
C[C@@]12C=CC(=O)C=C1CCC1C2CC[C@]2(C)C(=O)CCC12 (some centres not stated) |  | -13.2%
CNC1=CN(O)C(c2ccccc2)=c2cc(Cl)ccc2=N1 |  | 0.974%
CC(=O)OCC1=C(C(=O)O)N2C(=O)C(NC(=O)CCCC(N)C(=O)O)C2SC1 (configuration not stated) |  | -11.3%
C=CCN1CC[C@]23c4c5ccc(O)c4OC2C(=O)CC[C@]3(O)C1C5 (some centres not stated) |  | -11.6%
COC(=O)[C@]1(C)CC[C@@]2(C)CC[C@@]3(C)C4=CC=C5C(=CC(=O)C(O)=C5C)[C@@]4(C)CC[C@@]3(C)C2C1 (some centres not stated) | 44.7 µM (active) | 
OCC(O)Cc1ccc2c(c1)OCO2 (configuration not stated) |  | -7.11%
COC(=O)/C(C)=C\CC12OC(C)(C)C3CC(C=C4C(=O)c5c(OC)c6c(c(CC=C(C)C)c5OC431)OC(C)(CCC=C(C)C)C=C6)C2=O (configuration not stated) | 39.8 µM (active) | 
C[C@H]1O[C@H](O[C@H]2[C@H](O)[C@@H](O)[C@@H](O)[C@H](O)[C@@H]2O)[C@@H](N)C[C@@H]1NC(=N)C(=O)O |  | -6.47%
CN(CCC(N)CC(=O)NC1C=CC(n2ccc(N)nc2=O)OC1C(=O)O)C(=N)N (configuration not stated) |  | -5.43%
CC1CC(C)C(=O)[C@H](C(O)CC2CC(=O)NC(=O)C2)C1 (some centres not stated) |  | -6.84%
CC[C@]1(O)CC(O[C@@H]2CC(N(C)C)C(O)C(C)O2)c2c(cc3c(c2O)C(=O)c2c(O)cccc2C3=O)C1C(=O)OC (some centres not stated) | 56.2 µM (active) | 
COc1ccc(C2Oc3c(I)c(OC)cc(OC)c3CC2O)cc1OC (configuration not stated) |  | -7.08%
NC1C[C@H]1c1ccccc1 (some centres not stated) |  | -7.62%
N#Cc1c(Cl)c(Cl)c(Cl)c(C#N)c1Cl | 10 µM (active) | 
